Assay results: PubChem BioAssay AID1159580 (chemical genetic matrix, 2015)
Out of some 5,500 compounds screened, about 2,000 (36%) were called active. Roughly 18% stayed inconclusive and do not appear here. Rule as the data show it: active = normalized growth mostly below about 0.91 (no sharp cut-off); inconclusive = no clear call, values can overlap the other calls; inactive = mostly above about 0.92. The list shows a part of the results.

Assay: chemical genetic growth profiling, strain panel (AID 1159580);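 also: tested at 20 µM; growth read once vehicle control cultures reached saturation at 30 °C; 1 = growth at the plate median or of vehicle wells; lower values mean less growth of the strain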
Settings: growth OD

Measured: normalized growth

O=c1cccc2n1CC1CC2CN2CCCC[C@@H]12 (stereo not given in full)
inactive: S. cerevisiae deletion strains, locus YJR043C, strain POL32, stronger effect = lower value 0.982 | S. cerevisiae deletion strains, locus YJR066W, strain TOR1, stronger effect = lower value 0.98 | S. cerevisiae deletion strains, locus YJR075W, strain HOC1, stronger effect = lower value 0.986 | S. cerevisiae deletion strains, locus YKL009W, strain mrt4, stronger effect = lower value 0.977 | S. cerevisiae deletion strains, locus YKL068W, stronger effect = lower value 0.983 | S. cerevisiae deletion strains, locus YKL085W, strain MDH1 (second series), stronger effect = lower value 0.986 | S. cerevisiae deletion strains, locus YKL085W, strain MDH1, stronger effect = lower value 0.986 | S. cerevisiae deletion strains, locus YKL160W, strain elf1, stronger effect = lower value 0.996 | S. cerevisiae deletion strains, locus YKR001C, strain vps1, stronger effect = lower value 1 | S. cerevisiae deletion strains, locus YKR026C, strain gcn3, stronger effect = lower value 0.965 | S. cerevisiae deletion strains, locus YKR091W, strain srl3, stronger effect = lower value 0.978 | S. cerevisiae deletion strains, locus YLL001W, strain dnm1, stronger effect = lower value 0.987 | S. cerevisiae deletion strains, locus YLL026W, stronger effect = lower value 0.976 | S. cerevisiae deletion strains, locus YLL041C, strain sdh2, stronger effect = lower value 0.98 | S. cerevisiae deletion strains, locus YLR027C, strain aat2, stronger effect = lower value 0.984 | S. cerevisiae deletion strains, locus YLR039C, strain RIC1, stronger effect = lower value 1 | S. cerevisiae deletion strains, locus YLR058C, strain SHM2, stronger effect = lower value 0.978 | S. cerevisiae deletion strains, locus YLR102C, strain apc9, stronger effect = lower value 0.982 | S. cerevisiae deletion strains, locus YLR113W, strain HOG1, stronger effect = lower value 0.985 | S. cerevisiae deletion strains, locus YLR221C, strain rsa3, stronger effect = lower value 1 | S. cerevisiae deletion strains, locus YLR258W, strain gsy2, stronger effect = lower value 0.978 | S. cerevisiae deletion strains, locus YLR262C, strain YPT6 (second series), stronger effect = lower value 1.01 | S. cerevisiae deletion strains, locus YLR262C, strain YPT6, stronger effect = lower value 0.955 | S. cerevisiae deletion strains, locus YLR268W, strain sec22, stronger effect = lower value 1.03 | S. cerevisiae deletion strains, locus YLR320W, strain mms22, stronger effect = lower value 0.974 | S. cerevisiae deletion strains, locus YLR330W, strain CHS5, stronger effect = lower value 0.997 | S. cerevisiae deletion strains, locus YLR342W, strain FKS1 (second series), stronger effect = lower value 1.01 | S. cerevisiae deletion strains, locus YLR342W, strain FKS1, stronger effect = lower value 0.975 | S. cerevisiae deletion strains, locus YLR357W, strain rsc2, stronger effect = lower value 0.943 | S. cerevisiae deletion strains, locus YLR370C, strain arc18, stronger effect = lower value 0.989 | S. cerevisiae deletion strains, locus YLR371W, strain rom2, stronger effect = lower value 0.977 | S. cerevisiae deletion strains, locus YLR384C, strain iki3, stronger effect = lower value 0.976 | S. cerevisiae deletion strains, locus YLR418C, strain cdc73, stronger effect = lower value 0.957 | S. cerevisiae deletion strains, locus YML016C, strain PPZ1, stronger effect = lower value 0.991 | S. cerevisiae deletion strains, locus YML032C, strain rad52, stronger effect = lower value 0.987 | S. cerevisiae deletion strains, locus YML120C, strain ndi1, stronger effect = lower value 1.02 | S. cerevisiae deletion strains, locus YML124C, strain tub3, stronger effect = lower value 0.978 | S. cerevisiae deletion strains, locus YMR058W, strain fet3, stronger effect = lower value 0.987 | S. cerevisiae deletion strains, locus YMR078C, strain ctf18, stronger effect = lower value 0.98 | S. cerevisiae deletion strains, locus YMR125W, strain sto1, stronger effect = lower value 0.944 | S. cerevisiae deletion strains, locus YMR129W, stronger effect = lower value 0.987 | S. cerevisiae deletion strains, locus YMR205C, strain PFK2, stronger effect = lower value 0.928 | S. cerevisiae deletion strains, locus YMR223W, strain ubp8, stronger effect = lower value 0.958 | S. cerevisiae deletion strains, locus YMR231W, strain pep5, stronger effect = lower value 0.98 | S. cerevisiae deletion strains, locus YMR263W, strain SAP30, stronger effect = lower value 0.981 | S. cerevisiae deletion strains, locus YMR307W, strain GAS1, stronger effect = lower value 1.04 | S. cerevisiae deletion strains, locus YNL067W, strain RPL9B, stronger effect = lower value 0.989 | S. cerevisiae deletion strains, locus YNL071W, strain lat1, stronger effect = lower value 0.994 | S. cerevisiae deletion strains, locus YNL153C, strain GIM3, stronger effect = lower value 0.993 | S. cerevisiae deletion strains, locus YNL183C, strain NPR1, stronger effect = lower value 0.993 | S. cerevisiae deletion strains, locus YNL209W, strain ssb2, stronger effect = lower value 0.984 | S. cerevisiae deletion strains, locus YNL233W, strain BNI4, stronger effect = lower value 1 | S. cerevisiae deletion strains, locus YNL248C, strain rpa49, stronger effect = lower value 1.01 | S. cerevisiae deletion strains, locus YNL250W, strain rad50, stronger effect = lower value 0.967 | S. cerevisiae deletion strains, locus YNL271C, strain bni1, stronger effect = lower value 0.996 | S. cerevisiae deletion strains, locus YNL298W, strain CLA4, stronger effect = lower value 0.986 | S. cerevisiae deletion strains, locus YNL307C, strain MCK1, stronger effect = lower value 0.981 | S. cerevisiae deletion strains, locus YNL322C, strain KRE1 (second series), stronger effect = lower value 0.976 | S. cerevisiae deletion strains, locus YNR049C, strain mso1, stronger effect = lower value 0.974 | S. cerevisiae deletion strains, locus YNR052C, strain pop2, stronger effect = lower value 0.979 | S. cerevisiae deletion strains, locus YOL006C, strain TOP1, stronger effect = lower value 1.04 | S. cerevisiae deletion strains, locus YOL012C, strain htz1 0.724 | S. cerevisiae deletion strains, locus YOL147C, strain pex11, stronger effect = lower value 0.98 | S. cerevisiae deletion strains, locus YOR001W, strain rrp6, stronger effect = lower value 0.993 | S. cerevisiae deletion strains, locus YOR061W, strain CKA2, stronger effect = lower value 0.962 | S. cerevisiae deletion strains, locus YOR069W, strain VPS5, stronger effect = lower value 0.999 | S. cerevisiae deletion strains, locus YOR070C, strain gyp1, stronger effect = lower value 0.99 | S. cerevisiae deletion strains, locus YOR080W, strain dia2, stronger effect = lower value 0.971 | S. cerevisiae deletion strains, locus YOR083W, strain WHI5, stronger effect = lower value 1.02 | S. cerevisiae deletion strains, locus YOR106W, strain vam3, stronger effect = lower value 0.985 | S. cerevisiae deletion strains, locus YOR136W, strain idh2, stronger effect = lower value 0.973 | S. cerevisiae deletion strains, locus YOR144C, strain elg1, stronger effect = lower value 0.976 | S. cerevisiae deletion strains, locus YOR184W, strain ser1, stronger effect = lower value 0.973 | S. cerevisiae deletion strains, locus YOR231W, strain MKK1, stronger effect = lower value 1.03 | S. cerevisiae deletion strains, locus YOR265W, strain rbl2, stronger effect = lower value 0.968 | S. cerevisiae deletion strains, locus YOR270C, strain vph1, stronger effect = lower value 0.987 | S. cerevisiae deletion strains, locus YOR290C, strain snf2, stronger effect = lower value 0.951 | S. cerevisiae deletion strains, locus YOR316C, strain cot1, stronger effect = lower value 0.976 | S. cerevisiae deletion strains, locus YPL051W, strain arl3, stronger effect = lower value 1 | S. cerevisiae deletion strains, locus YPL078C, strain atp4, stronger effect = lower value 0.999 | S. cerevisiae deletion strains, locus YPL106C, strain sse1, stronger effect = lower value 0.927 | S. cerevisiae deletion strains, locus YPL240C, strain hsp82, stronger effect = lower value 0.994 | S. cerevisiae deletion strains, locus YPL241C, strain CIN2, stronger effect = lower value 0.994 | S. cerevisiae deletion strains, locus YPL256C, strain CLN2, stronger effect = lower value 1.01 | S. cerevisiae deletion strains, locus YPR119W, strain clb2, stronger effect = lower value 0.976 | S. cerevisiae deletion strains, locus YPR141C, strain kar3, stronger effect = lower value 0.97 | S. cerevisiae deletion strains, locus YPR163C, strain tif3, stronger effect = lower value 0.973 | S. cerevisiae deletion strains, locus YPR167C, strain met16, stronger effect = lower value 0.973 | S. cerevisiae deletion strains, strain wtn01, stronger effect = lower value 1.04 | S. cerevisiae strains, strain wild type, stronger effect = lower value 1
